# Where “and” joins values, the source holds several entries; their conditions need not be identical. Equal values may be shown once. Calls of active or inactive are those of the source.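 The calls were made as follows, unless noted: active = inhibition at or above 50% relative to wild type and mutant plate controls; inactive = inhibition below 50%.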
# Tests used:
# [1] = inhibitors of Chlamydomonas gravitaxis, primary screen, whole organism, Chlamydomonas reinhardtii, WT vs cilia-less mutant, absorbance, 96-well (AID 463189); conditions: OD600 absorbance, 2 days, at 10 µM, stronger effect = higher value;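 also: 0% = wild type cc124 cells in DMSO and 100% = ciliumless bld1 mutant cells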
# [2] = inhibitors of mutant huntingtin aggregation, primary screen, imaging, exon1htt(103Q)mCFP cells, high-content imaging (AID 483;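 active = visual image review flags a hit and inhibition of aggregation exceeds 20%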;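 also: compound exposure lasted 3 days before fixation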;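 as to nuclei count: percent of the per-plate median nuclei count of sample wells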); conditions: exon1htt(103Q)mCFP cell line, aggregate imaging, at 2 µM; inhibition of aggregation: stronger effect = higher value; nuclei count: measured here: cell count, toxicity
# [3] = inhibitors of E-selectin induction by TNFa, primary screen, imaging, HUVEC, immunofluorescence, MLSMR starter and 10KST1 sets (AID 487;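 active = visually confirmed hit in the image check and inhibition above 20%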;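 as to inhibition: signal is fraction of cell area covered by stained E-selectin grains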;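 as to nuclei count: 100% = median nuclei count of all wells on the same plate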); conditions: HUVEC TNFalpha-induced E-selectin immunofluorescence imaging, at 2 µM; inhibition: stronger effect = higher value; nuclei count: measured here: cell number, toxicity
# [4] = DUSP6 inhibitors restoring Erk phosphorylation by chemical complementation, primary imaging in DUSP6-transfected HeLa (AID 609;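 active = compounds giving at least 50% inhibition in the cell-based MKP-3 phosphatase rescue imaging test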;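 as to inhibition: phospho-Erk level distribution per well compared with pooled transfected vehicle control wells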); conditions: HeLa MKP-3 transfected, phospho-Erk imaging KS statistic, at 10 µM
# [5] = target: Dual specificity protein phosphatase 6 (Homo sapiens) (UniProt Q16828); test: as above; conditions: HeLa MKP-3 transfected, phospho-Erk imaging KS statistic, at 10 µM, stronger effect = higher value
# Sequence of Dual specificity protein phosphatase 6 (Homo sapiens) (Q16828 whole entry, looked up): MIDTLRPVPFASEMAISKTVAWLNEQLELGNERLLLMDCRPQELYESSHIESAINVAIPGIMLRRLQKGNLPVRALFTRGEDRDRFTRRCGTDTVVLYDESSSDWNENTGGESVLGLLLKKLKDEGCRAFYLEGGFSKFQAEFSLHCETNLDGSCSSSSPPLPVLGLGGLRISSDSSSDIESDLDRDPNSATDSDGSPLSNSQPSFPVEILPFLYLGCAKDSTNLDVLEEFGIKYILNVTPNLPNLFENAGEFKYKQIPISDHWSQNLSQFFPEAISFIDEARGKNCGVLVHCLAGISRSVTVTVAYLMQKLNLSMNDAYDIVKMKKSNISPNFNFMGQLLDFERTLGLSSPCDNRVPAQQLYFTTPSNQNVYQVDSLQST
# [6] = target: Voltage-gated potassium channel subunit beta-2 (Rattus norvegicus) (UniProt P62483); test: KvBeta enzyme negative modulators, primary screen, biochemical, NADPH fluorescence (AID 622;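 active = fluorescence slope higher than the sample average by over 3 SD, cut at about -0.22 in these data, passing the limit was not always enough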;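 also: slope of raw intensity against log time taken from 70 to 1610 s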); conditions: recombinant KvBeta, 4-cyanobenzaldehyde reduction, at 10 µM, stronger effect = higher value
# Sequence of Voltage-gated potassium channel subunit beta-2 (Rattus norvegicus) (P62483 whole entry, looked up): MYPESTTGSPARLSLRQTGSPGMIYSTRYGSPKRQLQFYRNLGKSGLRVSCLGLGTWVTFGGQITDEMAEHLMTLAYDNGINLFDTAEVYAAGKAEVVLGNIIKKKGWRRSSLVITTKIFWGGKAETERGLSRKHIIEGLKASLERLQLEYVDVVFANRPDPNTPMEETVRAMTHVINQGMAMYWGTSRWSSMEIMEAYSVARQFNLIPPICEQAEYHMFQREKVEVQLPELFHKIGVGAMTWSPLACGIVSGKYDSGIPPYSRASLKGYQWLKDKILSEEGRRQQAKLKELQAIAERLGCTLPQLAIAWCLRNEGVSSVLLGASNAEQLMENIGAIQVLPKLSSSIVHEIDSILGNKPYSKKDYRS
# [7] = target: Voltage-gated potassium channel subunit beta-2 (Rattus norvegicus) (UniProt P62483); test: KvBeta positive modulators, primary screen, biochemical, NADPH fluorescence (AID 623;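 active = NADPH fluorescence slope more negative than the mean of all samples by about 3 SD, 99.7% confidence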;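 also: fluorescence intensity change per second fitted from 20 to 320 s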); conditions: Recombinant KvBeta, NADPH fluorescence decrease slope, 10 min; at 10 µM; stronger effect = lower value
# [8] = target: Alpha-2C adrenergic receptor (Homo sapiens) (UniProt P18825); test: modulators of alpha2C/GIRK thallium flux, primary screen, cell-based, HEK293 alpha2C/GIRK1/2 (AID 624;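 active = fluorescence slope after compound addition differing from the mean of all screened samples at 99.7% confidence, in either direction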;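 also: slope of fluorescence ratio to pre-addition baseline per second over 15 to 24 s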); conditions: thallium flux BTC fluorescence, at 10 µM, actives lie on both sides
# Sequence of Alpha-2C adrenergic receptor (Homo sapiens) (P18825 whole entry, looked up): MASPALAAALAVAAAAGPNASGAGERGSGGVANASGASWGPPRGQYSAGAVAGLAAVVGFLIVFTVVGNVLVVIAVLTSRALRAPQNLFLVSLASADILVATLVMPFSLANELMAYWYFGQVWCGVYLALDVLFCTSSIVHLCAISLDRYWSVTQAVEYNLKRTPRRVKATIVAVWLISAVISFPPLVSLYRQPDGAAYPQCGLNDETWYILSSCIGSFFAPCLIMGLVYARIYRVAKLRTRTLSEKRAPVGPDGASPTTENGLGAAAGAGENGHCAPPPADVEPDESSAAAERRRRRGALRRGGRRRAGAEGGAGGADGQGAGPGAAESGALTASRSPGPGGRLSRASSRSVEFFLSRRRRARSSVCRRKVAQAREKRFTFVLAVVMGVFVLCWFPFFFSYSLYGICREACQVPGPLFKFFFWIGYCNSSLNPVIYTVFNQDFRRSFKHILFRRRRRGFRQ
# [9] = inhibitors of Sendai virus-induced IRF3 signaling, primary screen, TLR/RLR signaling modifier project, cell-based, Sendai virus stimulus, luciferase, 10K MLSCN set (AID 602276;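 active = inhibition at or above 50% at 10 µM; inactive = inhibition below 50%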;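 also: firefly luciferase from ISG56 promoter only with Renilla not read in this screen; 0% = Sendai virus plus DMSO and 100% = medium plus DMSO without virus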); conditions: HEK293 RL24 IRF3 luciferase reporter, at 10 µM, stronger effect = higher value
# [10] = inhibitors of poly I:C-induced TLR3 signaling, primary screen, cell-based, poly I:C stimulus, luciferase, 10K MLSCN set (AID 602277;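 active = inhibition of the reporter signal at or above 50%; inactive = inhibition below 50%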); conditions: HEK293-TLR3 RL24 IRF3 luciferase reporter, at 10 µM, stronger effect = higher value
# [11] = inhibitors of larval lipid processing in zebrafish, primary screen, whole organism, PED6 fluorescence, gall bladder and intestine (AID 686;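 active = a full or partial loss of lipid-probe fluorescence in the fish gall bladder, intestine or both, judged by eye; inactive = no fluorescence loss, or compound toxic to the fish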;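 also: larvae 5 to 7 days old with five fish per well; signal comes from phospholipase A2 cleavage of quenched PED6 carried via bile; overnight exposure to compound and PED6 before scoring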); conditions: Zebrafish larvae PED6 lipid processing, fluorescence scoring
# [12] = target: Muscarinic acetylcholine receptor M4 (Homo sapiens) (UniProt P08173); test: compounds altering M4/GIRK thallium flux, either direction, primary screen, M4 allosteric agonist project, cell-based, HEK293 M4/GIRK, BTC-AM (AID 625;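 active = fluorescence slope after compound addition differing from the mean of all tested samples at 99.7% confidence, mostly higher but some lower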;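 also: thallium influx through GIRK channels coupled to M4 in HEK293 cells with BTC-AM dye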); conditions: at 10 µM, actives lie on both sides
# Sequence of Muscarinic acetylcholine receptor M4 (Homo sapiens) (P08173 whole entry, looked up): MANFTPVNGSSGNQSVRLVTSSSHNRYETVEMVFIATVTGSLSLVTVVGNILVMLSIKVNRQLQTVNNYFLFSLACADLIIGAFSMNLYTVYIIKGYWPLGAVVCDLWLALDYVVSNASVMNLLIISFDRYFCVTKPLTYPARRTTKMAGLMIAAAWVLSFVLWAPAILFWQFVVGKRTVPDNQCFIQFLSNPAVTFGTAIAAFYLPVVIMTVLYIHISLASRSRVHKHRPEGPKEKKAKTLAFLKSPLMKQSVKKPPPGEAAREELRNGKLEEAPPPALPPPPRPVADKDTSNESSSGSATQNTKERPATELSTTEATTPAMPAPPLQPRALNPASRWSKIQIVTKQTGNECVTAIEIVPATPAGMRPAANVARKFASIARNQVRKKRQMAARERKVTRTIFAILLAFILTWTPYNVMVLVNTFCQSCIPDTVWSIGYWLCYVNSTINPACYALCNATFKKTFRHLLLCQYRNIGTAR
# [13] = measured here: cell density z-score
# [14] = measured here: nuclear c-Myc green intensity z-score
# [15] = measured here: nuclear pErk red intensity z-score, stronger effect = higher value
structure (smiles),measurement,setting,value
O=C1CC[C@@]2(O)C3Cc4ccc(O)c5c4C2(CCN3CC2CC2)[C@H]1O5 (stereo partly drawn),inhibition,[1],-3.7% (inactive)
Cc1nccc2c1[nH]c1ccccc12,inhibition,[1],10.4% (inactive)
O=C(O)[C@@H]1CCN1,inhibition,[1],2.04% (inactive)
COc1cc(C=C(C#N)C#N)cc(O)c1O,inhibition,[1],10.5% (inactive)
NC(Cc1ccc(N(CCCl)CCCl)cc1)C(=O)O (stereo not drawn),inhibition,[1],3.86% (inactive)
CNC(=O)OCC[N+](C)(C)C,inhibition,[1],-0.129% (inactive)
CCCCc1ccc(C(=O)O)nc1,inhibition,[1],-11.3% (inactive)
O=C(O)C1C2CCC(O2)C1C(=O)O (stereo not drawn),inhibition,[1],-11.7% (inactive)
C=C(C)[C@H]1CN[C@H](C(=O)O)[C@H]1CC(=O)O,inhibition,[1],-2.25% (inactive)
N[C@H](CCCCCP(=O)(O)O)C(=O)O,inhibition,[1],-8.7% (inactive)
CCCN1CCO[C@@H]2c3cc(O)ccc3OC[C@H]21,inhibition,[1],3.37% (inactive) and -1.05% (inactive)
NCc1cc(=O)[nH]o1,inhibition,[1],5.71% (inactive)
CNCCc1c[nH]c2ccc(O)cc12,inhibition,[1],8.6% (inactive)
O=c1[nH]c2ccccc2n1CCCN1CCC(n2c(=O)[nH]c3cc(Cl)ccc32)CC1,inhibition of aggregation,[2],13.3% (inactive)
same,nuclei count,[2],79.8%
same,inhibition,[3],-81.4% (inactive)
same,nuclei count,[3],120%
same,z-score,[4]; [13],-1.29
same,z-score,[4]; [14],0.926
same,z-score,[4]; [15],0.563
same,inhibition,[5],12.4% (inactive)
same,fluorescence slope,[6],-0.455 (inactive)
same,NADPH fluorescence slope,[7],-4.5e-05 (inactive)
same,slope,[8],0.00301 (inactive)
same,inhibition,[1],2.96% (inactive) and 11.3% (inactive)
same,inhibition,[9],7.67% (inactive)
same,inhibition,[10],18.2% (inactive)
CC[C@@H]1C(=O)OC[C@@H]1Cc1cncn1C,inhibition of aggregation,[2],8.3% (inactive) and -13.2% (inactive)
same,nuclei count,[2],112% and 101%
same,inhibition,[3],-46.3% (inactive) and -64.9% (inactive)
same,nuclei count,[3],122% and 127%
same,z-score,"[4]; measured here: cell density z-score, cells stimulated with TPA for 15 min",0.654 and -2.12
same,z-score,"[4]; measured here: nuclear c-Myc green intensity z-score, cells stimulated with TPA for 15 min",-1.14 and -0.253
same,z-score,"[4]; measured here: nuclear pErk red intensity z-score, stronger effect = higher value, cells stimulated with TPA for 15 min",0.525 and 1.62
same,inhibition,[5],11.3% [cells stimulated with TPA for 15 min] (inactive) and 10.2% [cells stimulated with TPA for 15 min] (inactive)
same,fluorescence slope,[6],-0.572 (inactive) and -0.488 (inactive)
same,NADPH fluorescence slope,[7],7.3e-06 (inactive) and -6e-05 (inactive)
same,outcome,[11],inactive [screened at 20 µM (by protocol)]
same,inhibition,[9],18.4% (inactive) and -3.13% (inactive)
same,inhibition,[10],19% (inactive) and 27% (inactive)
CC(=O)CC(C)(C)n1c[n+](C)nn1,inhibition,[3],-59% (inactive)
same,nuclei count,[3],155%
same,z-score,[4]; [13],0.619
same,z-score,[4]; [14],-0.892
same,z-score,[4]; [15],-1.39
same,inhibition,[5],-5.89% (inactive)
same,fluorescence slope,[6],-0.383 (inactive)
same,NADPH fluorescence slope,[7],-5.6e-05 (inactive)
same,fluorescence slope,[12],0.00569 (inactive)
same,outcome,[11],inactive
same,inhibition,[1],-0.884% (inactive)
CCCC(C)(COC(N)=O)COC(=O)NC(C)C (stereo not drawn),inhibition of aggregation,[2],18.2% (inactive)
same,nuclei count,[2],100%
same,inhibition,[3],0.8% (inactive)
same,nuclei count,[3],106%
same,z-score,[4]; [13],-1.69
same,z-score,[4]; [14],0.189
same,z-score,[4]; [15],-1.67
same,inhibition,[5],-0.493% (inactive)
same,fluorescence slope,[6],-0.459 (inactive)
same,NADPH fluorescence slope,[7],1.2e-05 (inactive)
same,slope,[8],0.0053 (inactive)
same,outcome,[11],inactive
same,inhibition,[1],-1.2% (inactive) and -10.3% (inactive)
same,inhibition,[9],3.15% (inactive)
same,inhibition,[10],14.5% (inactive)
NC(=O)c1ccc(OCC(O)CN2CC=C(c3ccc(F)cc3)CC2)cc1 (stereo not drawn),inhibition,[1],-9.43% (inactive)
CN1C(=O)CCS(=O)(=O)C1c1ccc(Cl)cc1 (stereo not drawn),inhibition,[1],9.97% (inactive)
CN[C@@H](C)[C@H](O)c1ccccc1,inhibition,[1],-4.11% (inactive)
CCC1(C2=NCCN2)Cc2ccccc2O1 (stereo not drawn),inhibition,[1],-5.93% (inactive)
COC(=O)[C@@H](N)CCCN=C(N)N[N+](=O)[O-],inhibition,[1],-4.62% (inactive)
CC(C)NP(=O)(NC(C)C)OP(=O)(NC(C)C)NC(C)C,inhibition,[1],5.29% (inactive)
COc1ccc2c(c1)c(C(=O)O)c(C)n2CC(C)C,inhibition,[3],37.7% (inactive)
same,nuclei count,[3],86.4%
same,z-score,[4]; [13],-0.228
same,z-score,[4]; [14],-1.03
same,z-score,[4]; [15],0.232
same,inhibition,[5],-2.07% (inactive)
same,fluorescence slope,[6],-0.462 (inactive)
same,NADPH fluorescence slope,[7],-3.5e-05 (inactive)
same,fluorescence slope,[12],0.00491 (inactive)
same,outcome,[11],inactive
same,inhibition,[1],36.3% (inactive)
C[C@]12CCC(=O)C=C1CC[C@@H]1[C@@H]2CC[C@]2(C)C(=O)CC[C@@H]12,inhibition of aggregation,[2],16.3% (inactive)
same,nuclei count,[2],88.1%
same,inhibition,[3],-105% (inactive)
same,nuclei count,[3],117%
same,z-score,[4]; [13],-1.04
same,z-score,[4]; [14],-1.5
same,z-score,[4]; [15],2.67
same,inhibition,[5],11.3% (inactive)
same,fluorescence slope,[6],-0.41 (inactive)
same,NADPH fluorescence slope,[7],2.5e-05 (inactive)
same,slope,[8],0.00365 (inactive)
same,outcome,[11],inactive
same,inhibition,[1],3.25% (inactive) and 26.7% (inactive)
same,inhibition,[9],5% (inactive)
same,inhibition,[10],31.7% (inactive)
CN(C)[C@@H]1C(=O)C(C(N)=O)=C(O)[C@@]2(O)C(=O)C3=C(O)c4c(O)cccc4[C@@](C)(O)[C@H]3[C@H](O)[C@@H]12,inhibition of aggregation,[2],62.6% (active)
same,nuclei count,[2],102%
same,inhibition,[3],-42.6% (inactive)
same,nuclei count,[3],123%
same,z-score,[4]; [13],1.9
same,z-score,[4]; [14],-1.29
same,z-score,[4]; [15],-0.511
same,inhibition,[5],8% (inactive)
same,fluorescence slope,[6],-0.459 (inactive)
same,NADPH fluorescence slope,[7],-9.9e-05 (inactive)
same,slope,[8],0.00569 (inactive)
same,outcome,[11],inactive
same,inhibition,[1],12% (inactive)
same,inhibition,[9],-6.24% (inactive)
same,inhibition,[10],5.5% (inactive)
